The panel holds about 83,000 compounds, 20% with a hit somewhere; the sample as a whole holds those more often.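 Growth was measured after 48 h exposure to one concentration of compound in 96-well plates. Values under 10 count as active.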 Activity calls are given as the source filed them.
The molecules below were run on EKVX NSCLC (assay: NCI-60 one-dose screen, 48 h (100 = growth as untreated, 0 = no growth, -100 = all killed)). Settings: 10 µM unless noted.

Compound | growth
CCN(CC)CCOc1ccccc1-n1c(C)ccc1-c1ccccc1 | 83.8% (inactive)
Cn1cc(-c2csc(-c3c[nH]c4ncccc34)n2)c2cc(Br)cnc21 | 24.2% (inactive)
COc1ccc(/C=C2\NC(=S)NC2=O)cc1 | 101% (inactive)
Nc1ccccc1-c1ccc([N+](=O)[O-])cc1 | 74.6% (inactive)
Cc1cc(NC(=O)c2ccc(N)cc2)ccc1N=Nc1ccc2c(O)c(N=Nc3ccc(Cl)c(S(=O)(=O)O)c3)c(S(=O)(=O)O)cc2c1 | 106% (inactive)
CC[N+](CC)(CCOCCOCC[N+](CC)(CC)Cc1ccc([N+](=O)[O-])cc1)Cc1ccc([N+](=O)[O-])cc1 | 101% (inactive)
CCC(c1ccccc1)c1noc(CCN(CC)CC)n1 (centres undefined) | 105% (inactive)
CC(=O)Nc1ccc2c(c1)Cc1c(F)c(F)c(F)c(F)c1-2 | 70.3% (inactive)
OC(Cc1cccnc1)c1ccccc1 (centres undefined) | 113% (inactive)
C/C(=N/N=C(N)N)c1ccc(N)cc1 | 119% (inactive)
O=C(O)c1ccccc1C(=O)OC1CCCC2CCCC21 (centres undefined) | 92.4% (inactive)
CN1CCCC1c1cccnc1 (centres undefined) | 123% (inactive)
COc1c(O)cc2oc3cc(O)c(CC=C(C)C)c(O)c3c(=O)c2c1C/C=C(\C)CCC=C(C)C | 81.5% (inactive)
Nc1nc(SCc2ccccc2Cl)c(-c2ccccc2)c(SCc2ccccc2Cl)n1 | 97.3% (inactive)
CO[C@H]1/C=C/O[C@@]2(C)Oc3c(C)c(O)c4c(O)c(c(/C=N/N5C(C)CN(Cc6ccccc6)CC5C)c(O)c4c3C2=O)NC(=O)/C(C)=C\C=C\[C@H](C)[C@H](O)[C@@H](C)[C@@H](O)[C@@H](C)[C@H](OC(C)=O)[C@@H]1C (some centres undefined) | 64.7% (inactive)
CCOC(=O)C(C(C)=O)c1nc2sc3cc(Cl)ccc3n2c(=N)c1C#N (centres undefined) | 73.6% (inactive)
COc1ccc(-c2nn(-c3cccc(Cl)c3)cc2C2CC(c3ccccc3)=NN2C(C)=O)cc1 (centres undefined) | 67.6% (inactive)
CCS(=O)(=O)OCCCl | 105% (inactive)
O=C1Nc2ccc(F)cc2/C1=C/c1nc(-c2ccc(F)cc2)n2ccccc12 | 104% (inactive)

Compound | growth
Cc1c(C(N)=O)sc2ncn(Cc3ccccc3)c(=O)c12 | 122% (inactive)
Nc1nc2ncc(CCNc3ccc(C(=O)NC(CCC(=O)O)C(=O)O)cc3)nc2c(=O)[nH]1 (centres undefined) | 119% (inactive)
COc1cccc2c1C(=O)c1c(O)c3c(c(O)c1C2=O)C[C@@](O)(/C(C)=N/NC(=O)c1cccc([N+](=O)[O-])c1)C[C@@H]3OC1CC(N)C(O)C(C)O1 (some centres undefined) | -6.35% (active)
NC(=O)NN=C(C1CC1)C1CC1 | 103% (inactive)
C[n+]1ccc(Nc2ccc(NC(=O)c3ccc(Nc4cc[n+](C)c5ccc(N)cc45)cc3)cc2)cc1 | 93.9% (inactive)
COc1cc(OC)c2cc(C(=O)O)c(=O)oc2c1 | 98.2% (inactive)
CCOc1ccccc1C(=O)OCC(=O)Nc1cccc(S(=O)(=O)N(C)C)c1 | 104% (inactive)
S=C(Nc1ccc(C2=NCCN2)cc1)Nc1ccc(C2=NCCN2)cc1 | 91.9% (inactive)
S=c1[nH]nc2sc3ccccc3n12 | 116% (inactive)
Cn1c(N)c(N=O)c(=O)[nH]c1=O | 98% (inactive)
Cc1ccc(C(=O)Nc2ccc(Cl)cc2C(=O)NCc2ccccc2)cc1 | 80.3% (inactive)
O=[N+]([O-])c1ccc2c(c1)S(=O)c1cc([N+](=O)[O-])ccc1N2 | 112% (inactive)
Nc1ccc2c3c(cccc13)-c1ccccc1-2 | 87.4% (inactive)
CC(c1cc(Cl)ccc1O)c1cc(Cl)ccc1O | 41.1% (inactive)
Nc1ccc2c(c1)/C(=N/O)c1cc([N+](=O)[O-])ccc1-2 | 85.9% (inactive)
Nc1cc(Cl)c(S(N)(=O)=O)cc1S(N)(=O)=O | 111% (inactive)
O=C(CSc1nc2c(n1Nc1ccccc1)-c1ccccc1SC2)Nc1nc(-c2ccc(Cl)cc2)cs1 | 69.8% (inactive)
Cc1cc(O)c2c(c1)C[C@H]1[C@@H]3CC[C@H]4CC(=O)CC[C@]4(C)[C@H]3CC(=O)[C@]21C | 49.8% (inactive)

What follows are molecules tested on SN12C renal in the same assay as above. Settings: 10 µM unless noted.

Compound | growth
CCN(CC)CCOc1ccccc1-n1c(C)ccc1-c1ccccc1 | 91.7% (inactive)
Cn1cc(-c2csc(-c3c[nH]c4ncccc34)n2)c2cc(Br)cnc21 | 4.21% (active)
COc1ccc(/C=C2\NC(=S)NC2=O)cc1 | 101% (inactive)
Nc1ccccc1-c1ccc([N+](=O)[O-])cc1 | 60.3% (inactive)
Cc1cc(NC(=O)c2ccc(N)cc2)ccc1N=Nc1ccc2c(O)c(N=Nc3ccc(Cl)c(S(=O)(=O)O)c3)c(S(=O)(=O)O)cc2c1 | 102% (inactive)
CC[N+](CC)(CCOCCOCC[N+](CC)(CC)Cc1ccc([N+](=O)[O-])cc1)Cc1ccc([N+](=O)[O-])cc1 | 94.2% (inactive)
CCC(c1ccccc1)c1noc(CCN(CC)CC)n1 (centres undefined) | 100% (inactive)
CC(=O)Nc1ccc2c(c1)Cc1c(F)c(F)c(F)c(F)c1-2 | 90.2% (inactive)
OC(Cc1cccnc1)c1ccccc1 (centres undefined) | 99.3% (inactive)
C/C(=N/N=C(N)N)c1ccc(N)cc1 | 95.9% (inactive)
O=C(O)c1ccccc1C(=O)OC1CCCC2CCCC21 (centres undefined) | 95.8% (inactive)
CN1CCCC1c1cccnc1 (centres undefined) | 94.2% (inactive)
COc1c(O)cc2oc3cc(O)c(CC=C(C)C)c(O)c3c(=O)c2c1C/C=C(\C)CCC=C(C)C | -8.91% (active)
Nc1nc(SCc2ccccc2Cl)c(-c2ccccc2)c(SCc2ccccc2Cl)n1 | 104% (inactive)
CO[C@H]1/C=C/O[C@@]2(C)Oc3c(C)c(O)c4c(O)c(c(/C=N/N5C(C)CN(Cc6ccccc6)CC5C)c(O)c4c3C2=O)NC(=O)/C(C)=C\C=C\[C@H](C)[C@H](O)[C@@H](C)[C@@H](O)[C@@H](C)[C@H](OC(C)=O)[C@@H]1C (some centres undefined) | 87% (inactive)
CCOC(=O)C(C(C)=O)c1nc2sc3cc(Cl)ccc3n2c(=N)c1C#N (centres undefined) | 85.9% (inactive)
COc1ccc(-c2nn(-c3cccc(Cl)c3)cc2C2CC(c3ccccc3)=NN2C(C)=O)cc1 (centres undefined) | 69.7% (inactive)
CCS(=O)(=O)OCCCl | 102% (inactive)
O=C1Nc2ccc(F)cc2/C1=C/c1nc(-c2ccc(F)cc2)n2ccccc12 | 98.9% (inactive)

Compound | growth
Cc1c(C(N)=O)sc2ncn(Cc3ccccc3)c(=O)c12 | 97.8% (inactive)
Nc1nc2ncc(CCNc3ccc(C(=O)NC(CCC(=O)O)C(=O)O)cc3)nc2c(=O)[nH]1 (centres undefined) | 108% (inactive)
COc1cccc2c1C(=O)c1c(O)c3c(c(O)c1C2=O)C[C@@](O)(/C(C)=N/NC(=O)c1cccc([N+](=O)[O-])c1)C[C@@H]3OC1CC(N)C(O)C(C)O1 (some centres undefined) | -9.27% (active)
NC(=O)NN=C(C1CC1)C1CC1 | 108% (inactive)
C[n+]1ccc(Nc2ccc(NC(=O)c3ccc(Nc4cc[n+](C)c5ccc(N)cc45)cc3)cc2)cc1 | 88.4% (inactive)
COc1cc(OC)c2cc(C(=O)O)c(=O)oc2c1 | 108% (inactive)
CCOc1ccccc1C(=O)OCC(=O)Nc1cccc(S(=O)(=O)N(C)C)c1 | 103% (inactive)
S=C(Nc1ccc(C2=NCCN2)cc1)Nc1ccc(C2=NCCN2)cc1 | 98.9% (inactive)
S=c1[nH]nc2sc3ccccc3n12 | 103% (inactive)
Cn1c(N)c(N=O)c(=O)[nH]c1=O | 101% (inactive)
Cc1ccc(C(=O)Nc2ccc(Cl)cc2C(=O)NCc2ccccc2)cc1 | 97.7% (inactive)
O=[N+]([O-])c1ccc2c(c1)S(=O)c1cc([N+](=O)[O-])ccc1N2 | 101% (inactive)
Nc1ccc2c3c(cccc13)-c1ccccc1-2 | 55.8% (inactive)
CC(c1cc(Cl)ccc1O)c1cc(Cl)ccc1O | 39.5% (inactive)
Nc1ccc2c(c1)/C(=N/O)c1cc([N+](=O)[O-])ccc1-2 | 86.2% (inactive)
Nc1cc(Cl)c(S(N)(=O)=O)cc1S(N)(=O)=O | 109% (inactive)
O=C(CSc1nc2c(n1Nc1ccccc1)-c1ccccc1SC2)Nc1nc(-c2ccc(Cl)cc2)cs1 | 73.8% (inactive)
Cc1cc(O)c2c(c1)C[C@H]1[C@@H]3CC[C@H]4CC(=O)CC[C@]4(C)[C@H]3CC(=O)[C@]21C | 81.3% (inactive)
